Compounds without any hit were thinned out: in the full panel of roughly 79,000, 15% have a hit. The source made the active and inactive calls. Cut-off read from the data, not from the text of the source: active = growth inhibition above about 70%; inactive = the rest.
How the values were obtained:
[1] = NCI Yeast Anticancer Drug Screen. Data for the rad52 strain (AID 147);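 note: 0% = growth of vehicle-treated control cultures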; conditions: S. cerevisiae rad52 mutant growth inhibition, stronger effect = higher value
In short: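 Growth of repair-deficient yeast cells was compared between compound-treated and vehicle-treated cultures to give percent inhibition.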

[2] = NCI Yeast Anticancer Drug Screen. Data for the wt1 strain (AID 149);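 note: 0% = growth of vehicle-treated wt1 cultures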; conditions: S. cerevisiae wt1 strain (SPY 50644) growth inhibition, stronger effect = higher value
In short: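 Yeast wt1 strain exposed to compounds; growth inhibition measured relative to vehicle-treated controls.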

[3] = NCI Yeast Anticancer Drug Screen. Data for the rad50EPP+ strain (AID 151);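 note: 0% = growth of vehicle-treated control cultures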; conditions: S. cerevisiae rad50 mutant strain, stronger effect = higher value
In short: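 Measured: growth inhibition of rad50EPP+ yeast. Reference: vehicle-treated controls. Screen uses strains with defined genetic alterations in DNA damage repair or cell cycle control.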

[4] = NCI Yeast Anticancer Drug Screen. Data for the mgt1 strain (AID 153); conditions: S. cerevisiae mgt1 mutant growth inhibition, stronger effect = higher value
In short: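 Compounds were applied to mgt1 mutant yeast, and growth was then compared against vehicle-treated control cultures to give percent inhibition.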

[5] = NCI Yeast Anticancer Drug Screen. Data for the rad50 strain (AID 155);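 note: 0% = growth of vehicle-only cultures of the same strain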; conditions: S. cerevisiae rad50 strain growth inhibition, stronger effect = higher value
In short: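 Yeast carrying a defined DNA repair defect were exposed to test compounds, and growth was compared with vehicle-treated controls to give percent inhibition.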

[6] = NCI Yeast Anticancer Drug Screen. Data for the mec2-1 strain (AID 157); conditions: S. cerevisiae mec2-1 strain, stronger effect = higher value
In short: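 Compounds were applied to mec2-1 yeast cells. Their growth was then compared with that of vehicle-treated cultures to give growth inhibition.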

[7] = NCI Yeast Anticancer Drug Screen. Data for the rad14 strain (AID 159);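 note: 0% = growth of vehicle-treated control cultures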; conditions: S. cerevisiae rad14 strain growth inhibition, stronger effect = higher value
In short: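 Yeast cells carrying a defined DNA-repair defect were exposed to compounds, and growth inhibition was calculated relative to vehicle-treated control cultures.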

[8] = NCI Yeast Anticancer Drug Screen. Data for the sgs1 mgt1 strain (AID 161);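 note: 0% = growth of cultures given vehicle only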; conditions: S. cerevisiae sgs1 mgt1 strain, stronger effect = higher value
In short: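 Growth of a repair-deficient yeast mutant was monitored after compound treatment and expressed as inhibition relative to vehicle-treated cultures.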

[9] = NCI Yeast Anticancer Drug Screen. Data for the CLN2oe strain (AID 163);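 note: 0% = growth of vehicle-only control cultures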; conditions: S. cerevisiae CLN2oe strain, stronger effect = higher value
In short: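 Cells of an engineered yeast line with disturbed cell-cycle regulation are treated with compound. Inhibition of growth is then calculated relative to the vehicle-treated reference.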

[10] = NCI Yeast Anticancer Drug Screen. Data for the cln2 rad14 strain (AID 165);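 note: 0% = growth equal to vehicle treated cultures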; conditions: S. cerevisiae cln2 rad14 strain, stronger effect = higher value
In short: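 Strain: cln2 rad14 yeast, altered in cell cycle control and DNA damage repair. Read-out: growth inhibition vs vehicle.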

[11] = NCI Yeast Anticancer Drug Screen. Data for the bub3 strain (AID 167); conditions: S. cerevisiae bub3 mutant strain, stronger effect = higher value
In short: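 Compounds were applied to a genetically altered yeast strain carrying a cell-cycle control defect. Growth inhibition was scored against vehicle-treated controls.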

[12] = NCI Yeast Anticancer Drug Screen. Data for the wt2 strain (AID 169);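 note: 0% = growth of vehicle-treated yeast cultures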; conditions: S. cerevisiae wt2 strain growth inhibition, stronger effect = higher value
In short: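 Growth of compound-treated yeast is measured and expressed as inhibition relative to vehicle-only controls.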

[13] = NCI Yeast Anticancer Drug Screen. Data for the mlh1 strain (AID 171);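 note: 0% = growth of vehicle-treated control cultures of the same strain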; conditions: S. cerevisiae mlh1 strain growth inhibition, stronger effect = higher value
In short: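 Test agents were incubated with yeast bearing a defined DNA damage repair or cell cycle control alteration; values are growth inhibition normalised to vehicle-treated cultures.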

[14] = NCI Yeast Anticancer Drug Screen. Data for the sgs1 strain (AID 173);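 note: 0% = growth of vehicle-only control cultures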; conditions: S. cerevisiae sgs1 mutant, stronger effect = higher value
In short: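 Strain with an altered DNA repair or cell cycle pathway exposed to compound. Growth then measured. Value = inhibition versus vehicle control.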

[15] = NCI Yeast Anticancer Drug Screen. Data for the mlh1 rad18 strain (AID 175); conditions: S. cerevisiae mlh1 rad18 strain growth inhibition, stronger effect = higher value
In short: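 A repair-deficient yeast strain is exposed to test compound, and growth is scored relative to vehicle-treated controls.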

[16] = NCI Yeast Anticancer Drug Screen. Data for the rad18 strain (AID 177); conditions: S. cerevisiae rad18 mutant growth inhibition, stronger effect = higher value
In short: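 DNA-repair-defective yeast; compound treatment; growth inhibition scored against vehicle.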

[17] = at 5.0 µM (retest, dose inferred, filed as 0.5)
[18] = at 50.0 µM (retest, dose inferred, filed as 5.0)

Measured: growth inhibition

C/C(=N\Sc1ccccc1)c1ccccc1O
active: [1]; at 100.0 µM 85% | [3]; at 100.0 µM 91% | [5]; [18] 71% | [5]; at 50.0 µM 79% | [5]; at 100.0 µM 90% | [13]; at 100.0 µM 79% | [14]; at 100.0 µM 91% | [15]; at 50.0 µM 94.2% | [16]; at 100.0 µM 90%
inactive: [1]; at 1.2 µM 1% | [1]; at 3.7 µM 4% | [1]; at 11.0 µM 2% | [1]; at 33.0 µM 21% | [2]; at 1.2 µM -3% | [2]; at 3.7 µM -4% | [2]; at 11.0 µM -4% | [2]; at 33.0 µM 4% | [2]; at 100.0 µM 64% | [3]; at 1.2 µM 3% | [3]; at 3.7 µM 5% | [3]; at 11.0 µM 9% | [3]; at 33.0 µM 35% | [4]; at 1.2 µM 2% | [4]; at 3.7 µM -2% | [4]; at 11.0 µM -1% | [4]; at 33.0 µM 8% | [4]; at 100.0 µM 62% | [5]; at 1.2 µM -3% | [5]; at 3.7 µM -4% | [5]; [17] -144% | [5]; at 11.0 µM 7% | [5]; at 33.0 µM 16% | [6]; at 1.2 µM -1% | [6]; at 3.7 µM 2% | [6]; [17] -48% | [6]; at 11.0 µM -11% | [6]; at 33.0 µM -1% | [6]; [18] -4% | [6]; at 50.0 µM 51.5% | [6]; at 100.0 µM 62% | [7]; at 1.2 µM -4% | [7]; at 3.7 µM -9% | [7]; at 11.0 µM -5% | [7]; at 33.0 µM 9% | [7]; at 100.0 µM 63% | [8]; [17] -63% | [8]; [18] 49% | [8]; at 50.0 µM 33.5% | [9]; at 1.2 µM 2% | [9]; at 3.7 µM -1% | [9]; at 11.0 µM 2% | [9]; at 33.0 µM 1% | [9]; at 100.0 µM 39% | [10]; [17] -59% | [10]; [18] -38% | [10]; at 50.0 µM 11.5% | [11]; at 1.2 µM 0% | [11]; at 3.7 µM 2% | [11]; [17] -62% | [11]; at 11.0 µM -1% | [11]; at 33.0 µM 5% | [11]; [18] 55% | [11]; at 50.0 µM 49.2% | [11]; at 100.0 µM 53% | [12]; at 1.2 µM 1% | [12]; at 3.7 µM 2% | [12]; at 11.0 µM 1% | [12]; at 33.0 µM 0% | [12]; at 100.0 µM 62% | [13]; at 1.2 µM 2% | [13]; at 3.7 µM 3% | [13]; at 11.0 µM -2% | [13]; at 33.0 µM 13% | [14]; at 1.2 µM 1% | [14]; at 3.7 µM 4% | [14]; at 11.0 µM 10% | [14]; at 33.0 µM 35% | [15]; [17] -115% | [15]; [18] 59% | [16]; at 1.2 µM -2% | [16]; at 3.7 µM 0% | [16]; at 11.0 µM 4% | [16]; at 33.0 µM 21%

CNC(=S)N/N=C(/C)CCC/C(C)=N/NC(=S)NC
active: [5]; at 11.0 µM 87% | [5]; at 33.0 µM 89% | [5]; at 100.0 µM 92%
inactive: [1]; at 1.2 µM 28% | [1]; at 3.7 µM 54% | [1]; at 11.0 µM 64% | [1]; at 33.0 µM 64% | [1]; at 100.0 µM 68% | [2]; at 1.2 µM 1% | [2]; at 3.7 µM 35% | [2]; at 11.0 µM 48% | [2]; at 33.0 µM 45% | [2]; at 100.0 µM 44% | [3]; at 1.2 µM -9% | [3]; at 3.7 µM 17% | [3]; at 11.0 µM 37% | [3]; at 33.0 µM 59% | [3]; at 100.0 µM 43% | [4]; at 1.2 µM 3% | [4]; at 3.7 µM 12% | [4]; at 11.0 µM 22% | [4]; at 33.0 µM 22% | [4]; at 100.0 µM 32% | [5]; at 1.2 µM 36% | [5]; at 3.7 µM 67% | [5]; [17] 40% | [5]; [18] 37% | [5]; at 50.0 µM 66.8% | [6]; at 1.2 µM 27% | [6]; at 3.7 µM 42%

Reference: PubChem BioAssay (NCI)
